{"source": "the supplement of paper PMC6411743", "biological_target": "T1, UniProt O00255|O00255-2|O00255-3", "T1 sequence (whole entry)": "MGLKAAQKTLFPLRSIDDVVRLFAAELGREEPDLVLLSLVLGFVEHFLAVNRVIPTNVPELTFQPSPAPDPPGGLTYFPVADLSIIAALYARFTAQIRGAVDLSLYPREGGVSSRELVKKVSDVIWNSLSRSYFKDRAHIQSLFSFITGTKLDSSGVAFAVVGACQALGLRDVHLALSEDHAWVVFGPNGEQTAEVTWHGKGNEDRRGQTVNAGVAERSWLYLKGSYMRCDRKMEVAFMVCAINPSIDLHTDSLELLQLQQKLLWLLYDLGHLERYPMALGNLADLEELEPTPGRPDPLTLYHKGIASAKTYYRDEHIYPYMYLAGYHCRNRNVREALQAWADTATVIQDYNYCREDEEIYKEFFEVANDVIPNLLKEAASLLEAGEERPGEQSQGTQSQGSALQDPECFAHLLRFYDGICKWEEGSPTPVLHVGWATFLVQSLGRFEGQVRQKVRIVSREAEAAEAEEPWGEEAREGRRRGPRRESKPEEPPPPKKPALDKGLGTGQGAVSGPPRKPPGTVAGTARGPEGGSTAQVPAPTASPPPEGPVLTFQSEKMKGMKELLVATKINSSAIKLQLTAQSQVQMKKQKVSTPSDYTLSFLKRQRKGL", "experiment": "NP40-soluble protein abundance relative to vehicle (solubility fold change) (ratio); higher = more soluble protein in presence of GTP", "experimental": "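Solubility proteome profiling in Jurkat crude lysate. Lysate was treated with Mg-GTP (0.1-10 mM) for 10 min at room temperature and 3 min at 37 °C, then solubilised with 0.8% NP40 and benzonase, followed by ultracentrifugation. Proteins were quantified by TMT10 LC-MS/MS; the value is the NP40-soluble abundance relative to the NP40-processed vehicle, from 3 independent experiments.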", "note": "± gives the standard deviation of the averaged measurements. About 5,400 targets were measured; listed, in parts, are those with the largest changes and a random draw of the rest."}
{"smiles": "Nc1nc2c(ncn2[C@@H]2O[C@H](COP(=O)(O)OP(=O)(O)OP(=O)(O)O)[C@@H](O)[C@H]2O)c(=O)[nH]1", "note": "[guanosine triphosphate]", "values": [{"measurement": "NP40-soluble protein abundance", "setting": "concentration: 0.1mM", "value": "1.05 ± 0.044"}, {"measurement": "NP40-soluble protein abundance", "setting": "concentration: 0.5mM", "value": "1.04 ± 0.043"}, {"measurement": "NP40-soluble protein abundance", "setting": "concentration: 1mM", "value": "1.04 ± 0.065"}, {"measurement": "NP40-soluble protein abundance", "setting": "concentration: 2mM", "value": "1.07 ± 0.023"}, {"measurement": "NP40-soluble protein abundance", "setting": "concentration: 4mM", "value": "1.16 ± 0.069"}, {"measurement": "NP40-soluble protein abundance", "setting": "concentration: 6mM", "value": "1.14 ± 0.025"}, {"measurement": "NP40-soluble protein abundance", "setting": "concentration: 8mM", "value": "1.2 ± 0.016"}, {"measurement": "NP40-soluble protein abundance", "setting": "concentration: 10mM", "value": "1.21 ± 0.023"}]}
